# Not all results are given here.
# aSyn 5UTR act: Activators via SNCA 5'UTR binding, MLPCN; hit rate 7.1% among 300,000; alpha-synuclein 5'UTR reporter, activators screen; activity score, % (tested at 7.5 µM), hits read low; in the data active means activity score below about -60%
# * = called active by the depositor.
SMILES,aSyn 5UTR act
CC(=O)c1ccc(OC(=O)N(C)c2ccccc2)cc1,-66*
O=Cc1cn(Cc2cccc(F)c2)c2ccccc12,52
CC(Cc1ccccc1)N1Cc2ccccc2C1 (configuration not stated),-65*
CCCCCCCCCCCCCCCC[N+](C)(C)C,98
CN1CCC(N(C)c2nc(-c3ccc([N+](=O)[O-])cc3)nc3ccccc23)CC1,75
c1ccc2sc(NC3=NCCN3)nc2c1,-103*
CCOc1ccccc1-n1c(O)c(C=Nc2ccc(N(CC)CC)cc2)c(=O)[nH]c1=O,-66*
Cc1cc(N2CCOCC2)nc2ccc(NC(=O)CCC(=O)N3CCC4(CC3)OCCO4)cc12,-88*
Cc1c2ccncc2c(C)c2c1[nH]c1ccccc12,114
Cc1ccc(-c2cc(-c3ccccc3)cc(-c3ccccc3)[n+]2-c2ccccc2)cc1,85
CCC(C)c1ccc(N2C(=O)NC(=O)/C(=C/c3cccn3CCOc3ccc(C)cc3)C2=O)cc1 (configuration not stated),-65*
CCCCCCn1c(=O)c(C(=O)Nc2ncccc2O)c(O)c2ccccc21,92
Clc1ccccc1Nc1ncnc(-n2cccc2)n1,-160*
Cc1ccc(/C=C2\C(=O)NC(=S)N(c3ccc(F)cc3)C2=O)s1,-116*
CC(=O)O[C@@H]1/C=C/[C@](C)(O)C[C@@H](C)C/C=C/[C@H]2[C@H](O)C(C)=C(C)[C@H]3[C@H](Cc4ccccc4)NC(=O)[C@@]123,117
Cn1c(O)c(C(=N)COc2ccccc2)c(=O)n(C)c1=O,-67*
C[C@]12CC[C@H]3C(CCC4(O)CC(O)CC[C@]34C=O)C1=CC[C@H]2c1ccc(=O)oc1 (some centres not stated),82
CN(C)c1ccc2c(c1)N=C(c1ccco1)OP2(=S)N1CCOCC1 (configuration not stated),-130*
Nc1ccc2c(c1)Cc1ccccc1-2,-175*
C[C@]12C=CC(=O)C=C1C=C[C@@H]1C2CC[C@]2(C)C(=O)CCC12 (some centres not stated),-120*
O=C1NC(=O)C(=Cc2cccc(OCCOc3ccccc3)c2)C(=O)N1,-87*
Nc1ccccc1C(=O)OCC(=O)N1CCc2ccccc21,-168*
COc1ccc(-c2cc(=NCC(=O)O)c3ccccc3o2)cc1,-128*
COc1cccc(OC)c1C1=NCC(=O)Nc2c1oc1ccc(Br)cc21,59
CCCCCn1c(=O)c(C(=O)Nc2ccccc2C)c(O)c2ccccc21,-83*
SMILES,aSyn 5UTR act
CCn1nc(-c2ccccc2)nc2c(=O)n(C)c(=O)nc1-2,-84*
CC1CCC/C=C/C2CC(O)CC2C(O)/C=C/C(=O)O1 (configuration not stated),133
C[C@]12CCC3C(CCC4=CC(O)CC[C@@]43/C=N/O)C1(O)CCC2C1=CC(=O)OC1 (some centres not stated),113
Cc1cccc(-n2c(/C=C/c3ccc([N+](=O)[O-])o3)nc3ccccc3c2=O)c1,-212*
Cc1ccc(-c2nn(Cc3ccccc3)cc2C=O)cc1,-138*
O=C(Nc1cccc(Cl)c1)c1c(O)c2c(n(Cc3ccco3)c1=O)CCCC2,-87*
CC(=O)O[C@H]1C(=O)[C@@]2(C)C([C@H](OC(=O)c3ccccc3)[C@]3(O)C[C@H](OC(=O)[C@H](O)[C@@H](NC(=O)Cc4ccccc4)c4ccccc4)C(C)=C1C3(C)C)[C@]1(OC(C)=O)CO[C@@H]1C[C@@H]2O (some centres not stated),93
CCN1C(=O)C(=Cc2ccc(C)s2)C(=O)N(CC)C1=S,-158*
CC(=O)c1ccc(-c2ccccc2)cc1,-81*
Cn1cnc([N+](=O)[O-])c1Sc1ccc([N+](=O)[O-])cc1,-66*
